{"source": "the supplement of paper PMC6555819", "data": [{"system": "PPARg DBDmut:RXRa IVT, anti-PPARg (DBD mutation: PPARg1 K132A/R137A, NR concentration 270 nM, RXRa partner concentration 90 nM)", "assay": "PBM binding z-score (relative to random genomic background probes); higher = stronger binding; sequences stand for … in GC…GCGATTGACAGCGTAGAATGAAGG", "summary_of_the_method": "(§1)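 The probes on custom Agilent 4×180K protein-binding microarrays were double-stranded, with 34-nt variable regions bearing direct-repeat seeds, single-nucleotide variants, half-site ablations and random human genomic background sequences. Incubation lasted 1 h with ligand-free nuclear receptor dimers in PBS pH 7.4, 2% milk, 0.02% Triton X-100, 1 mM DTT, 0.2 mg/mL BSA and 0.4 mg/ml salmon testes DNA. Antibodies against each partner (one per run) detected bound dimers, and fluorescence scans were regression-normalized. Binding z-scores take the random background probes as reference.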", "values": [{"sequence": "CCTTACGGGTCACTCCAGGTTATAGCATCGGAGT", "PBM binding z-score": -0.0737}, {"sequence": "TTGCCTAGGTCATGGGCCAGTATACCACGCGAAC", "PBM binding z-score": 0.457}, {"sequence": "TCTTGTAGATCAATGGTTAAGAAAGCCGAAGCCT", "PBM binding z-score": 0.47}, {"sequence": "CCGACTGGGGCATAAGGTTACCCTAAGCCAGCCC", "PBM binding z-score": -0.367}, {"sequence": "CCTTACTGGTCACTCCAGGTTATAGCATCGGAGT", "PBM binding z-score": 0.287}, {"sequence": "ATCTCTAGGTCACCAAGTTCAGTGAATGCCGAAC", "PBM binding z-score": 2.4}, {"sequence": "AGAACGAGGGCAATGAGTTGTTAGCACGGGTGGC", "PBM binding z-score": 0.326}, {"sequence": "GCTGCTACGTCAGGTTGGTCAGCTAACGGGTACG", "PBM binding z-score": -0.712}, {"sequence": "TAGCCTAGGTCAGACCGGGCCAGTATACGCTATA", "PBM binding z-score": -0.551}, {"sequence": "CCGAGTAGGTTATGGGGCACTCAGGCAACGGTGA", "PBM binding z-score": -0.555}, {"sequence": "GCTTACGGGTCAAAGGTGATAGCATGAATAGAAT", "PBM binding z-score": 1.11}, {"sequence": "CCTACTGGGCCAAACAGGTCATTGATGCCGATAA", "PBM binding z-score": 0.0161}, {"sequence": "ATATGTAGGTTATGGGGTCATTCAGTTTGCGCAT", "PBM binding z-score": 1.83}, {"sequence": "ATCGAAAGGTCGTGAGGTTAGTATACAGAAAGGC", "PBM binding z-score": 1.19}, {"sequence": "GCGACTGGGGCAAAGCAGGTTTCCATAAGGTTGG", "PBM binding z-score": -0.184}, {"sequence": "CCTACTAGGCCAAAAAGGTCATTGATGCCGATAA", "PBM binding z-score": -0.262}, {"sequence": "GCTGCTAGGTCAACTGTTGGTCAGCTAAAGCTCG", "PBM binding z-score": 0.227}, {"sequence": "AGAACGAGGGCACGTTGAGTTGATAGCAGAGTAG", "PBM binding z-score": 0.741}, {"sequence": "CGTCCAGGGTCAAAGGTCAGTGAAGAGATGACGG", "PBM binding z-score": 0.657}, {"sequence": "ATCACTAGGTAAAAGTTCAGTGAATCCCGAGGAT", "PBM binding z-score": 1.04}, {"sequence": "CCAGATAGGTGAGAAGGTAACTCAGCCTCGATTA", "PBM binding z-score": -0.37}, {"sequence": "ACTATTAGTTAACTTAGGGCAACCGATACGACGC", "PBM binding z-score": 0.677}, {"sequence": "AGTCAAAGTTAACTAGGTAACGTAAGATTCAGCT", "PBM binding z-score": 1}, {"sequence": "TCTTGTAGATCAAGCAGGTTAAGACAGCCTGAGT", "PBM binding z-score": 0.703}, {"sequence": "GCTAGTTGGTAAGTAAAAGGTCACACACCGGTCG", "PBM binding z-score": -0.0152}, {"sequence": "CGAACTAGGTCATTGACAGGACAGTGAGTAGTAA", "PBM binding z-score": 0.587}, {"sequence": "TCTTGTAGATCAATAGAGGTCAAGAAAGTGCGCT", "PBM binding z-score": 1.22}, {"sequence": "ACTAACAGGCCAAGTTTGGGTCACTCAAACAAAG", "PBM binding z-score": -0.122}, {"sequence": "TCTATTAGTTGAAGGGCAAACGACGAGTCCGTTT", "PBM binding z-score": 0.606}, {"sequence": "GCTAGGTGGTCAGTAAAAGGTCACACACCGGTCG", "PBM binding z-score": 0.634}, {"sequence": "ATCTCTAGGTAACAAGTACAGTGAAAGAGAGGAC", "PBM binding z-score": 1.63}, {"sequence": "ATCTCTAGGTAAAAGCTCAGTGAATCCCGAGGAT", "PBM binding z-score": 0.208}, {"sequence": "TTACCAAGGTGCAGGTCGTTGATCCCTCTGTAGA", "PBM binding z-score": -0.281}, {"sequence": "AGACTGAGGTTATACGTAGATCAGGGAAGAAAGT", "PBM binding z-score": 0.201}, {"sequence": "CAAACTAGGTCAGAGGTCAAAGTCGAGCCAACCA", "PBM binding z-score": 2.06}, {"sequence": "GCGCGGAGGACAAGGTCAGAGCTTTGTCCGTAGA", "PBM binding z-score": -1.67}, {"sequence": "TCTCGGAGGACACGAAAGGTCAGGGCTCGACATC", "PBM binding z-score": 0.171}, {"sequence": "TATGCAGGGTCAAAGGCCAGAGTACGAATGTCGA", "PBM binding z-score": 0.572}, {"sequence": "CCTAATGGGCCAAGGTCATTGATCAGTCAAAGCA", "PBM binding z-score": -0.175}, {"sequence": "AGAACGAGGGCACGCGGAGTTGATAGCAGAGTAG", "PBM binding z-score": 0.563}]}, {"system": "PPARg DBDmut IVT, anti-PPARg (DBD mutation: PPARg1 K132A/R137A, NR concentration 270 nM)", "assay": "PBM binding z-score (relative to random genomic background probes); higher = stronger binding; sequences stand for … in GC…GCGATTGACAGCGTAGAATGAAGG", "summary_of_the_method": "as §1", "values": [{"sequence": "CCTTACGGGTCACTCCAGGTTATAGCATCGGAGT", "PBM binding z-score": -0.285}, {"sequence": "TTGCCTAGGTCATGGGCCAGTATACCACGCGAAC", "PBM binding z-score": 0.0191}, {"sequence": "TCTTGTAGATCAATGGTTAAGAAAGCCGAAGCCT", "PBM binding z-score": 0.225}, {"sequence": "CCGACTGGGGCATAAGGTTACCCTAAGCCAGCCC", "PBM binding z-score": -1.53}, {"sequence": "CCTTACTGGTCACTCCAGGTTATAGCATCGGAGT", "PBM binding z-score": 0.23}, {"sequence": "ATCTCTAGGTCACCAAGTTCAGTGAATGCCGAAC", "PBM binding z-score": 2.04}, {"sequence": "AGAACGAGGGCAATGAGTTGTTAGCACGGGTGGC", "PBM binding z-score": -0.308}, {"sequence": "GCTGCTACGTCAGGTTGGTCAGCTAACGGGTACG", "PBM binding z-score": -1.19}, {"sequence": "TAGCCTAGGTCAGACCGGGCCAGTATACGCTATA", "PBM binding z-score": -1.06}, {"sequence": "CCGAGTAGGTTATGGGGCACTCAGGCAACGGTGA", "PBM binding z-score": -0.9}, {"sequence": "GCTTACGGGTCAAAGGTGATAGCATGAATAGAAT", "PBM binding z-score": 0.857}, {"sequence": "CCTACTGGGCCAAACAGGTCATTGATGCCGATAA", "PBM binding z-score": -0.301}, {"sequence": "ATATGTAGGTTATGGGGTCATTCAGTTTGCGCAT", "PBM binding z-score": 2.58}, {"sequence": "ATCGAAAGGTCGTGAGGTTAGTATACAGAAAGGC", "PBM binding z-score": 1.52}, {"sequence": "GCGACTGGGGCAAAGCAGGTTTCCATAAGGTTGG", "PBM binding z-score": -0.615}, {"sequence": "CCTACTAGGCCAAAAAGGTCATTGATGCCGATAA", "PBM binding z-score": -0.187}, {"sequence": "GCTGCTAGGTCAACTGTTGGTCAGCTAAAGCTCG", "PBM binding z-score": -0.586}, {"sequence": "AGAACGAGGGCACGTTGAGTTGATAGCAGAGTAG", "PBM binding z-score": -0.039}, {"sequence": "CGTCCAGGGTCAAAGGTCAGTGAAGAGATGACGG", "PBM binding z-score": 0.0677}, {"sequence": "ATCACTAGGTAAAAGTTCAGTGAATCCCGAGGAT", "PBM binding z-score": 1.36}, {"sequence": "CCAGATAGGTGAGAAGGTAACTCAGCCTCGATTA", "PBM binding z-score": -0.16}, {"sequence": "ACTATTAGTTAACTTAGGGCAACCGATACGACGC", "PBM binding z-score": 1.02}, {"sequence": "AGTCAAAGTTAACTAGGTAACGTAAGATTCAGCT", "PBM binding z-score": 1.26}, {"sequence": "TCTTGTAGATCAAGCAGGTTAAGACAGCCTGAGT", "PBM binding z-score": 0.0402}, {"sequence": "GCTAGTTGGTAAGTAAAAGGTCACACACCGGTCG", "PBM binding z-score": 0.693}, {"sequence": "CGAACTAGGTCATTGACAGGACAGTGAGTAGTAA", "PBM binding z-score": 2.61}, {"sequence": "TCTTGTAGATCAATAGAGGTCAAGAAAGTGCGCT", "PBM binding z-score": 0.341}, {"sequence": "ACTAACAGGCCAAGTTTGGGTCACTCAAACAAAG", "PBM binding z-score": 0.374}, {"sequence": "TCTATTAGTTGAAGGGCAAACGACGAGTCCGTTT", "PBM binding z-score": 0.592}, {"sequence": "GCTAGGTGGTCAGTAAAAGGTCACACACCGGTCG", "PBM binding z-score": 0.226}, {"sequence": "ATCTCTAGGTAACAAGTACAGTGAAAGAGAGGAC", "PBM binding z-score": 0.83}, {"sequence": "ATCTCTAGGTAAAAGCTCAGTGAATCCCGAGGAT", "PBM binding z-score": 0.808}, {"sequence": "TTACCAAGGTGCAGGTCGTTGATCCCTCTGTAGA", "PBM binding z-score": -1.32}, {"sequence": "AGACTGAGGTTATACGTAGATCAGGGAAGAAAGT", "PBM binding z-score": 0.0103}, {"sequence": "CAAACTAGGTCAGAGGTCAAAGTCGAGCCAACCA", "PBM binding z-score": 4.69}, {"sequence": "GCGCGGAGGACAAGGTCAGAGCTTTGTCCGTAGA", "PBM binding z-score": -1.56}, {"sequence": "TCTCGGAGGACACGAAAGGTCAGGGCTCGACATC", "PBM binding z-score": -0.651}, {"sequence": "TATGCAGGGTCAAAGGCCAGAGTACGAATGTCGA", "PBM binding z-score": 0.66}, {"sequence": "CCTAATGGGCCAAGGTCATTGATCAGTCAAAGCA", "PBM binding z-score": -0.521}, {"sequence": "AGAACGAGGGCACGCGGAGTTGATAGCAGAGTAG", "PBM binding z-score": -0.521}]}]}
